Experimental data from PubChem BioAssay AID1159580 (chemical genetic matrix, 2015).
In all, about 5,500 compounds went through this assay and about 2,000 (36%) were called active. Another 18% or so got no clear call; they are omitted. Rule as the data show it: active = normalized growth mostly below about 0.91 (no sharp cut-off); inconclusive = no clear call, values can overlap the other calls; inactive = mostly above about 0.92. The list shows a part of the results.

Assay: chemical genetic growth profiling, strain panel (AID 1159580);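 also: tested at 20 µM; growth read once vehicle control cultures reached saturation at 30 °C; 1 = growth at the plate median or of vehicle wells; lower values mean less growth of the strain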
Conditions: S. cerevisiae deletion strains, growth OD
[1] = locus YAL013W, strain DEP1, active compounds read low
[2] = locus YBR229C, strain ROT2, active compounds read low
[3] = locus YDL101C, strain DUN1, active compounds read low
[4] = locus YDL134C, strain PPH21, active compounds read low
[5] = locus YDR150W, strain NUM1, active compounds read low
[6] = locus YEL061C, strain CIN8, active compounds read low
[7] = locus YGR078C, strain PAC10, active compounds read low
[8] = locus YGR229C, strain SMI1, active compounds read low
[9] = locus YHR030C, strain SLT2, active compounds read low
[10] = locus YHR087W, strain rtc3, active compounds read low
[11] = locus YJR043C, strain POL32, active compounds read low
[12] = locus YJR075W, strain HOC1, active compounds read low
[13] = locus YLR039C, strain RIC1, active compounds read low
[14] = locus YLR058C, strain SHM2 (second series), active compounds read low
[15] = locus YLR085C, strain ARP6, active compounds read low
[16] = locus YLR262C, strain YPT6, active compounds read low
[17] = locus YML094W, strain GIM5, active compounds read low
[18] = locus YMR219W, strain ESC1, active compounds read low
[19] = locus YMR263W, strain SAP30, active compounds read low
[20] = locus YNL153C, strain GIM3, active compounds read low
[21] = locus YNL298W, strain CLA4 (second series), active compounds read low
[22] = locus YNL322C, strain KRE1, active compounds read low
[23] = locus YNR030W, strain Alg12, active compounds read low
[24] = locus YPL055C, strain LGE1, active compounds read low
[25] = locus YPL241C, strain CIN2, active compounds read low
[26] = locus YPR135W, strain CTF4, active compounds read low

Measured: normalized growth

COc1ccc(/C(C#N)=C/c2ccc(OC)c(OC)c2)cc1
active: [9] 0.548 | [13] 0.717 | [15] 0.768 | [16] 0.741
inactive: [1] 0.953 | [2] 0.98 | [3] 0.985 | [4] 0.949 | [5] 0.951 | [6] 0.961 | [7] 0.968 | [8] 0.972 | [10] 0.962 | locus YJL187C, strain SWE1, active compounds read low 1 | [11] 0.964 | [12] 0.95 | [14] 0.998 | [17] 0.933 | [18] 0.998 | [19] 0.953 | [20] 0.969 | [21] 0.936 | [22] 0.994 | [23] 0.925 | [24] 0.9 | [25] 0.933 | [26] 0.698

COc1ccc(/C=N\NC(=O)CC#N)cc1OC
inactive: [1] 1 | [2] 1 | [3] 1.04 | [4] 0.999 | [5] 1.04 | [6] 0.985 | [7] 0.998 | [8] 1 | [9] 1.05 | [10] 0.996 | [11] 1.01 | [12] 1.01 | locus YKL190W, strain CNB1, active compounds read low 1 | [13] 1 | [14] 1.04 | [15] 0.957 | [16] 1.01 | [17] 0.998 | [18] 0.997 | [19] 1.04 | locus YNL128W, strain TEP1, active compounds read low 1.01 | [20] 1.03 | [21] 1.02 | [22] 1 | [23] 0.998 | [24] 1.15 | [25] 1.01 | [26] 1.29

N#C/C(=C\C=C\c1ccccc1)c1nc2ccccc2[nH]1
inactive: locus YAR019C, strain CDC15, active compounds read low 0.958 | locus YBL105C, strain PKC1, active compounds read low 0.969 | locus YBR135W, strain CKS1, active compounds read low 0.944 | locus YBR136W, strain MEC1, active compounds read low 0.962 | locus YBR160W, strain CDC28, active compounds read low 0.962 | locus YDL017W, strain CDC7, active compounds read low 0.961 | locus YDL028C, strain MPS1, active compounds read low 0.962 | [3] 0.973 | locus YDL108W, strain KIN28, active compounds read low 0.968 | locus YDL132W, strain cdc53, active compounds read low 0.964 | locus YDL214C, strain PRR2, active compounds read low 0.864 | locus YDR052C, strain DBF4, active compounds read low 0.966 | locus YDR054C, strain cdc34, active compounds read low 0.955 | locus YDR226W, strain ADK1, active compounds read low 0.962 | locus YDR477W, strain SNF1, active compounds read low 0.823 | locus YER123W, strain YCK3, active compounds read low 0.878 | locus YER133W, strain GLC7, active compounds read low 0.834 | locus YFL009W, strain cdc4, active compounds read low 0.964 | locus YFL029C, strain CAK1, active compounds read low 0.958 | locus YFR003C, strain YPI1, active compounds read low 0.976 | locus YFR019W, strain FAB1, active compounds read low 0.966 | locus YFR028C, strain CDC14, active compounds read low 0.956 | locus YGR040W, strain KSS1, active compounds read low 0.83 | locus YGR052W, strain FMP48, active compounds read low 0.916 | locus YGR092W, strain DBF2, active compounds read low 0.829 | locus YHR079C, strain IRE1, active compounds read low 0.848 | locus YHR082C, strain KSP1, active compounds read low 0.819 | locus YHR205W, strain SCH9, active compounds read low 0.818 | locus YIL147C, strain SLN1, active compounds read low 0.967 | locus YJL095W, strain BCK1, active compounds read low 0.729 | locus YJL128C, strain PBS2, active compounds read low 0.957 | locus YJL157C, strain FAR1, active compounds read low 0.886 | locus YJR016C, strain ILV3, active compounds read low 0.958 | locus YJR066W, strain TOR1 (second series), active compounds read low 0.871 | locus YJR066W, strain TOR1, active compounds read low 0.791 | locus YKL048C, strain ELM1, active compounds read low 0.904 | locus YKL067W, strain YNK1, active compounds read low 0.898 | locus YKL101W, strain HSL1, active compounds read low 0.882 | locus YKL193C, strain SDS22, active compounds read low 0.95 | locus YKL203C, strain TOR2, active compounds read low 0.878 | locus YLR133W, strain CKI1, active compounds read low 0.891 | locus YLR403W, strain SFP1, active compounds read low 0.86 | locus YML070W, strain DAK1, active compounds read low 0.864 | locus YMR001C, strain CDC5, active compounds read low 0.956 | locus YMR205C, strain PFK2 (second series), active compounds read low 0.901 | locus YMR277W, strain FCP1, active compounds read low 0.955 | locus YNL006W, strain LST8, active compounds read low 0.96 | locus YNL020C, strain ARK1, active compounds read low 0.896 | locus YNL161W, strain CBK1, active compounds read low 0.956 | locus YNL183C, strain NPR1, active compounds read low 0.793 | locus YNL207W, strain RIO2, active compounds read low 0.946 | locus YNL222W, strain SSU72, active compounds read low 0.957 | locus YNL307C, strain MCK1 (second series), active compounds read low 0.866 | locus YOL078W, strain AVO1, active compounds read low 0.954 | locus YOL136C, strain PFK27, active compounds read low 0.885 | locus YOR061W, strain CKA2, active compounds read low 0.908 | locus YOR119C, strain RIO1, active compounds read low 0.875 | locus YOR231W, strain MKK1, active compounds read low 0.828 | locus YOR329C, strain SCD5, active compounds read low 0.976 | locus YPL031C, strain PHO85, active compounds read low 0.824 | locus YPL153C, strain RAD53, active compounds read low 0.855 | locus YPL204W, strain HRR25, active compounds read low 0.827 | locus YPL209C, strain IPL1, active compounds read low 0.963 | locus YPR025C, strain CCL1, active compounds read low 0.952 | locus YPR106W, strain ISR1, active compounds read low 0.965 | locus YPR111W, strain DBF20, active compounds read low 0.944 | strain NNK1, active compounds read low 0.942 | strain TSCII, active compounds read low 0.952
active: [9] 0.673 | locus YLR113W, strain HOG1, active compounds read low 0.658 | locus YPL256C, strain CLN2, active compounds read low 0.767
